# Reference: PubChem BioAssay
# Target: Follistatin (Homo sapiens) (UniProt P19883)
# Assay: follistatin binders on small-molecule microarrays, primary screen, biochemical, small-molecule microarray, 635/667 nm fluorescence (AID 1132)
# Conditions: FST binding, 635 nm fluorescence, higher = more signal
# Chain of Follistatin (Homo sapiens) (P19883 whole entry, looked up): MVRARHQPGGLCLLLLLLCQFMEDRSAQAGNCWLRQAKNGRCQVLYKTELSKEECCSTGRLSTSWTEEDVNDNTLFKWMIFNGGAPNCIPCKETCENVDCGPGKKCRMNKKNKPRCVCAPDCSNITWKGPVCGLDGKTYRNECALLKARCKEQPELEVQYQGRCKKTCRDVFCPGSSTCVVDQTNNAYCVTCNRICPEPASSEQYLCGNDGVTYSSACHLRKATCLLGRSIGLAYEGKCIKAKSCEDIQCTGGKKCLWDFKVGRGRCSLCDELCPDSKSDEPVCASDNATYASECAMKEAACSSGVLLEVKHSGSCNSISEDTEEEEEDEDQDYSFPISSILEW
row,Structure (SMILES),composite z-score
1,C=C(COC)/C(=C/C[C@@H](OC(C)=O)c1cccc(OCCO)c1)c1cc(C(=O)OC)ccc1OC,0.954
2,CC(C)(C)OC(=O)CC[C@]1(C(=O)NCCN2CCOCC2)N=C(c2ccc(OCCCO)cc2)O[C@H]1c1ccccc1CN=[N+]=[N-],-0.651
3,CC(=O)NCCCC[C@@H]1NC(=O)[C@@H]2C[C@H](C(=O)NCCCCCCN(C)C)[C@H](c3ccc(O)cc3)N2C1=O,1.34
4,Cc1ccc(S[C@]2(C(=O)O)CC(=O)N(Cc3ccccc3)[C@@H]2c2ccc(CO)cc2)cc1,-0.256
5,O=C1c2ccccc2[C@](Cc2ccccc2I)(C(=O)NCC(F)(F)F)[C@H](c2ccc(CO)cc2)N1Cc1ccccc1C(F)(F)F,0.678
6,O=C1OCCC=C[C@H]2OC34C=CCN(Cc5ccccc5)C(=O)[C@H]3N(CCO)C(=O)[C@@H]4C12 (stereo partly specified),-1.21
7,C=CCNC(=O)[C@H]1[C@@H]2C(=O)O[C@@H](c3ccccc3)[C@@H](c3ccccc3)N2[C@@H](c2ccccc2OCCO)[C@]12C(=O)N(C(=O)OCCOC)c1ccc(C#CCC(C(=O)OC)C(=O)OC)cc12,1.24
8,COc1ccc([Si](C)(C)[C@H]2[C@H](CC(=O)N3Cc4ccccc4C[C@H]3CO)O[C@@]3(C(=O)N(Cc4cccc(N5CCOC5=O)c4)c4ccccc43)[C@@H]2C)cc1,1.31
9,CC(C)N1CC=CC23O[C@@H]4/C=C\CCCOC(=O)C4[C@H]2C(=O)N(CCO)[C@@H]3C1=O (stereo partly specified),-0.544
10,CC(C)CN1C(=O)[C@@]2(Cc3ccccc31)c1ccccc1C(=O)N(C1CCCCC1)[C@H]2c1ccc(CO)cc1,-0.447
11,COc1cccc([C@@H]2[C@@H](C)CC[C@H]3C(=O)N4[C@H](c5cccc(OC)c5)[C@@H](C)CC[C@H]4C(=O)N23)c1,0.614
12,CO[C@H]1COC(=O)[C@H](Cc2ccccc2)NC(=O)CC=C[C@@H](C)[C@H](OC)COC(=O)CC=C[C@@H]1C,0.424
13,CO[C@H]1COC(=O)[C@@H](OCc2ccccc2)C=C[C@H](C)[C@@H](OC)COC(=O)[C@H](OCc2ccccc2)C=C[C@@H]1C,0.266
14,O=C1O[C@@H](c2ccccc2)[C@@H](c2ccccc2)N2[C@@H](c3ccc(O)cc3)[C@]3(C(=O)Nc4ccccc43)[C@@H](C(=O)N3CCN(c4ncccn4)CC3)[C@H]12,0.169
15,O=C1O[C@@H](c2ccccc2)[C@@H](c2ccccc2)N2[C@@H](c3ccc(O)cc3)[C@]3(C(=O)Nc4ccc(C#CC5(O)CCCCCC5)cc43)[C@@H](C(=O)Nc3nc4ccccc4s3)[C@H]12,1.37
16,C=CC[C@]1(C(N)=O)N=C(c2ccc(OCCCO)cc2)O[C@H]1c1ccccc1CN=[N+]=[N-],0.653
17,COCCOC(=O)N1C(=O)[C@@]2(c3cc(C#CCCO)ccc31)[C@H](C(=O)N1CCCCCCC1)[C@H]1C(=O)O[C@H](c3ccccc3)[C@H](c3ccccc3)N1[C@@H]2c1ccc(O)cc1,1.34
18,C=CCOC(=O)[C@@H]1[C@H]2C(=O)O[C@H](c3ccccc3)[C@H](c3ccccc3)N2[C@H](c2ccc(OCCOC(=O)[C@H]3C[C@H]4C(=O)N5CCC[C@H]5C(=O)N4[C@H]3c3ccc(O)cc3)cc2)[C@@]12C(=O)Nc1ccccc12,1.37

row,Structure (SMILES),composite z-score
1,CO[C@H]1COC(=O)CC=C[C@@H](C)COC(=O)[C@@H](C)NC(=O)CC=C[C@@H]1C,1.44
2,C=CCN1C(=O)[C@@]2(O[C@@H](CCn3cc([C@H](O)c4ccccc4)nn3)[C@H]([Si](C)(C)c3ccc(OC)cc3)[C@H]2C)c2cc(N3CCOC3=O)ccc21,0.0302
3,CCCC/C=C/[C@H]([C@@H](O)Cc1ccccc1)N(CC#Cc1ccccc1)Cc1ccccc1Br,-1.59
4,CCOC(=O)[C@H]1C/C=C/C[C@H](C(=O)OCC)C(=O)O[C@H]2[C@@H](OC)O[C@H](CO)[C@@H](OC(=O)Nc3ccc(Br)cc3)[C@@H]2OC1=O,0.623
5,COC(=O)c1c(CC[C@@H](CO)NC(=O)N[C@H](Cn2cc(-c3cncn3C)nn2)C(C)C)oc(C(C)=O)c1C(=O)OC,0.415
6,COc1ccc([Si](C)(C)[C@H]2[C@H](CCO)O[C@@]3(C(=O)N(Cc4ccc(N5CCCCC5=O)cc4)c4ccccc43)[C@@H]2C)cc1,1.3
7,O=C1c2ccccc2[C@](Cc2ccccc2I)(C(=O)O)[C@H](c2ccc(CO)cc2)N1C1CCCCC1,1.33
8,CCCNC(=O)[C@@]1(Sc2ccc(C)cc2)CC(=O)N(Cc2ccccc2Cl)[C@@H]1c1ccc(CO)cc1,1.42
9,O=C(NCC(O)CO)[C@]1(Cc2ccccc2)N=C(c2ccc(OCCCO)cc2)O[C@@H]1c1ccccc1 (stereo partly specified),0.585
10,O=C(CS)NCCCCCNC(=O)[C@H]1C[C@H]2C(=O)N3CCC[C@H]3C(=O)N2[C@H]1c1ccc(O)cc1,0.927
11,COc1cccc([C@H]2N[C@H](C(=O)O)CC[C@@H]2C)c1,0.0807
12,CC(C)[Si]1(C(C)C)O[C@@H](c2ccccc2)c2cc(C3CC3)nc(-c3ccc(Oc4ccccc4)cc3)c21,-0.591
13,CC(=O)Nc1ccc([C@H]2[C@H](C)CC[C@H]3C(=O)N4[C@@H](CC[C@@H](C)[C@@H]4c4ccc(NC(C)=O)cc4)C(=O)N32)cc1,1.19
14,COc1cc2c(cc1OC)CN(C(=O)[C@@H]1[C@H]3C(=O)O[C@H](c4ccccc4)[C@H](c4ccccc4)N3[C@H](c3ccccc3OCCO)[C@@]13C(=O)Nc1ccccc13)CC2,0.666
15,[N-]=[N+]=NCc1ccccc1C[C@@]1(C(=O)N2CCOCC2)N=C(c2ccc(OCCCO)cc2)O[C@@H]1c1ccccc1N=[N+]=[N-],1.12
16,C=CC[C@]1(C(=O)OC)N=C(c2ccc(OCCCO)cc2)O[C@H]1c1ccccc1CN=[N+]=[N-],0.286
17,CO[C@]12C=C(Br)[C@@H](C[C@@H]1c1ccccc1)[C@@]1(CO1)C2=O,0.931
18,C[C@]1(C(=O)NCc2ccccc2)c2ccccc2C(=O)N(Cc2cc(C(F)(F)F)cc(C(F)(F)F)c2)[C@H]1c1ccc(CO)cc1,1.34
